Compound activity deposited in PubChem BioAssay by Broad Institute.
C diff growth: C. difficile growth inhibitors, primary screen, HTS | Clostridium difficile clinical isolate growth, OD600, 24 h; stronger effect = lower value | growth activity, negative = inhibition, % at 16 µg/mL (by protocol) | actives 0.25% (n = 86,000);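 active = mean growth activity at or below -80% and every replicate also at or below -80%; inconclusive = mean at or below -80% but some replicate above -80%; inactive = mean growth activity above -80%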;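 note: 0% = DMSO wells and -100% = levofloxacin 16 µg/mL wells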
Pf Dd2 growth: P. falciparum Dd2 growth inhibitors, primary screen, SYBR Green fluorescence, single dose replicates. 72 h; stronger effect = lower value. activity change, % at 10 µM. actives 2.3% (n = 94,000); in the data active = activity change below about -80%; inconclusive = no clear call, values can overlap the other calls
T cruzi growth-1: T. cruzi intracellular proliferation inhibitors, primary screen, cell-based, beta-gal Tulahuen parasites, NIH3T3 host, luminescence. AID 624255, 2012. actives 5.9% (n = 77,000). inhibition, % at 8.34 µM. T. cruzi beta-gal in NIH3T3, GalScreen luminescence, 90 h;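 active = mean inhibition above about 93%, with at least 55% of replicates each passing it, limit read from the data, passing the limit was not always enough; inconclusive = only one of those two conditions holds; inactive = neither condition holds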
T cruzi growth-2: T. cruzi intracellular proliferation inhibitors, confirmation, cell-based, NIH3T3 host, beta-gal parasite, luminescence, cherry-pick. shares compounds with T cruzi growth-1. T. cruzi beta-gal in NIH3T3, GalScreen luminescence, 90 h. inhibition, % at 8.35 µM. actives 72% (n = 5,600). AID 651739, 2012;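 active = mean replicate inhibition above about 95% and at least 55% of replicates individually reaching it, limit read from the data; inconclusive = only one of the two criteria is met; inactive = neither criterion is met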
T cruzi growth-3: inhibitors of intracellular T. cruzi replication, confirmation, NIH3T3 host cells, beta-gal parasites, cherry-pick, set 2. shares compounds with T cruzi growth-1. T. cruzi beta-gal in NIH3T3, GalScreen luminescence, 90 h. inhibition, % at 2.09 µM. actives 21% (n = 5,600). AID 651740, 2012;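 active = mean inhibition above about 95%, with at least 55% of replicates also reaching it, limit read from the data; inconclusive = meets just one of the two conditions; inactive = meets neither condition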;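 note: plate controls were neutral control median for no effect and positive control median for full effect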
NIH3T3 tox: cytotoxicity in mouse NIH/3T3 fibroblasts, confirmation, cytotoxicity control for T. cruzi proliferation inhibitor project, cell-based, cherry-pick, single point; actives 14% (n = 5,600); shares compounds with T cruzi growth-1; cytotoxicity (signal decrease), % at 8.35 µM; NIH/3T3 viability, CellTiter-Glo ATP luminescence, 90 h; AID 651742, 2012;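 active = mean signal decrease across replicates above about 35% based on untreated-well scatter, with enough replicates individually passing, limit read from the data; inconclusive = no rule stated though some were filed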;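 note: 0% = median of neutral control wells and 100% = median of positive control wells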
NIH3T3 tox 2: NIH/3T3 fibroblast cytotoxicity, confirmation, cytotoxicity control, cell-based, cherry-pick, single point, set 2; AID 651744, 2012; inhibition, % at 24.9 µM; actives 56% (n = 5,600); shares compounds with T cruzi growth-1; NIH/3T3 viability, CellTiter-Glo ATP luminescence, 90 h;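 active = mean loss of cell viability signal at or above a set limit, and enough replicates individually reaching it; inconclusive = meets only the mean limit or only the replicate share; inactive = meets neither condition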;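 note: 0% = median of neutral control wells and 100% = median of positive control wells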
Numbers without * were called inactive; ? = inconclusive; · = not tested or not shown. A selection: hits, their analogues and other compounds. The true share with any hit is near 6.8%.

SMILES | C diff growth | Pf Dd2 growth | T cruzi growth-1 | T cruzi growth-2 | T cruzi growth-3 | NIH3T3 tox | NIH3T3 tox 2
O=C(C1CCCC1)N1C[C@H]2[C@@H](c3ccccc31)[C@@H](CO)N2C(=O)Nc1cccc(F)c1 | 6.4 | -8.9 | -3.8 | · | · | · | ·
C[C@H]1CCCCO[C@H](CN(C)C(=O)Nc2cccc3ccccc23)[C@@H](C)CN([C@@H](C)CO)C(=O)c2cc(NS(=O)(=O)c3ccc(Cl)cc3)ccc2O1 | -12.3 | -65.9 | ? | 97.3* | 119.3* | -26.2 | -9.8
C[C@H]1CN([C@@H](C)CO)C(=O)c2cccc(N(C)C)c2O[C@@H]1CN(C)Cc1ccc(C(F)(F)F)cc1 | -2.9 | -50.3 | 103.2* | 45.4 | 35.8 | 9.5 | 65.5*
COc1ccccc1-c1ccc2c(c1)[C@@H]1[C@@H](CCN1S(=O)(=O)c1ccc(C)cc1)[C@H](CO)N2 | 8.2 | -40.4 | 33.6 | · | · | · | ·
O=C(Nc1ccccc1)N[C@H]1CC[C@@H](CCNS(=O)(=O)c2ccccc2F)O[C@@H]1CO | -2.6 | 4.7 | -59.7 | · | · | · | ·
O=C(NCCN1CCCCC1)[C@@H]1N[C@@H]2c3ccc(-c4cccnc4)c(=O)n3C[C@@H]2[C@H]1CO | · | · | -95.1 | · | · | · | ·
COc1ccc(S(=O)(=O)N2CCCCN3[C@H](CO)[C@H](c4ccc(C#CC5CC5)cc4)[C@H]3C2)cc1 | 51.8 | -38.5 | 100.0* | 105.9* | 110.6* | 53.6* | 105.3*
C[C@H]1CCCCO[C@H](CN(C)S(=O)(=O)c2cccs2)[C@@H](C)CN([C@@H](C)CO)C(=O)c2cc(NC(=O)Nc3ccc(F)cc3)ccc2O1 | -8.7 | -72.7 | 97.2* | 103.8* | 38.8 | 23.8 | 5.7
CCCNC(=O)Nc1ccc2c(c1)OC[C@@H](C)N(CCC)C[C@@H](C)[C@@H](OC)CN(C)C2=O | · | -19.5 | 35.9 | · | · | · | ·
Cn1cnc(S(=O)(=O)N2CC[C@@H]3[C@H]2c2cc(-c4ccccc4)ccc2N[C@@H]3CO)c1 | -24.3 | 0.4 | ? | 110.5* | ? | -22.2 | 6.3
CCCC(=O)Nc1ccc2c(c1)C(=O)N(C)[C@H]1CC[C@@H](CC(=O)OC)O[C@H]1CO2 | -5.3 | 2.5 | -6.4 | · | · | · | ·
CCS(=O)(=O)N1CCCCN2[C@H](CO)[C@H](c3ccc(-c4ccccc4F)cc3)[C@H]2C1 | -12.0 | -33.3 | 99.5* | 95.6* | 55.1 | 9.3 | 60.6*
CO[C@H]1CN(C)C(=O)c2ccc(NC(=O)c3nc4ccccc4s3)cc2OC[C@@H](C)N(Cc2ccncc2)C[C@@H]1C | · | -26.9 | · | · | · | · | ·
CC(C)C#Cc1ccc2c(c1)O[C@@H](CN(C)CC1CCCC1)[C@H](C)CN([C@@H](C)CO)S2(=O)=O | 2.8 | -55.7 | 91.9* | 105.5* | 52.6 | 40.7* | 103.3*
C[C@@H]1CN([C@H](C)CO)C(=O)c2cc(NC(=O)Nc3ccc4c(c3)OCO4)ccc2O[C@H]1CN(C)Cc1ccc(Oc2ccccc2)cc1 | 0.2 | 14.6 | -77.2 | · | · | · | ·
CO[C@H]1CN(C)C(=O)c2cc(NC(=O)Cc3ccccc3)ccc2OC[C@@H](C)N(C(C)=O)C[C@H]1C | · | -11.9 | 41.4 | · | · | · | ·
CCCN1[C@H](C(=O)N[C@@H](C)c2ccccc2)[C@@H](CO)[C@@H]2Cn3c(ccc(-c4cccc(F)c4)c3=O)[C@@H]21 | -7.0 | · | 107.7* | 96.6* | 62.9 | 3.4 | 67.8*
COc1ccc2c3c([nH]c2c1)[C@@H](CO)N(Cc1ccc(Cl)cc1)CC31CN(Cc2nccs2)C1 | 3.8 | -69.8 | · | · | · | · | ·
COc1ccccc1CNC(=O)C[C@H]1CC[C@@H]2[C@H](COC[C@H](O)CN2Cc2cccc(-c3ccncc3)c2)O1 | -5.2 | · | 120.7* | 102.4* | 93.9 | 23.5 | 25.0*
O=C(C[C@H]1CC[C@@H](NC(=O)C2CCC2)[C@@H](CO)O1)NC1CCC1 | 5.9 | 6.2 | · | · | · | · | ·
N#Cc1ccc(-c2ccc3c(c2)[C@@H]2[C@@H](CCN2C(=O)C2CC2)[C@H](CO)N3)cc1 | -13.5 | 15.2 | 96.8* | 105.9* | 83.1 | -2.5 | 14.9
